Screens as filed in PubChem.
ASK1 inh: inhibitors of human ASK1 kinase; Q99683; inhibition, % at 7.44 µM; actives 0.99% (n = 22,000); AID 1159602; AlphaScreen MKK6 phosphorylation by ASK1, luminescence; in the data active = inhibition above about 35%
ULK1 inh: inhibitors of human ULK1 kinase; O75385; AlphaScreen Atg13 phosphorylation by ULK1, luminescence; inhibition, % at 5.96 µM; actives 1.9% (n = 30,000); AID 1259251; in the data active = inhibition above about 43%
Of the large screens only hits and unclear results are named; the others gave an inactive call; ! = not active in a repeat. Compounds with a hit are over-represented: about 2.5% of the library has one in this group of screens.

Cc1ccc(-c2ccc(Nc3ncc4ccc(-c5cnn(C)c5)c(Cl)c4n3)cc2)cn1	ULK1 inh 43.8
N#Cc1cc(-c2ccnc(Nc3ccc(N4CCOCC4)cc3)n2)cc(N2CCN(C3CC3)CC2)c1	none
CNC(=O)c1ccccc1Nc1cc(NC(=O)Cc2ccc(OC)cc2)ncc1C#N	none
CNC(=O)c1ccccc1Nc1cc(Nc2ccccn2)ncc1C(F)(F)F	ULK1 inh 88.6
Cc1cccc2cc(C(c3nnnn3C(C)(C)C)N3CCOCC3)c(=O)[nH]c12 (stereo unspecified)	none (no result: ASK1 inh)
Cc1ncn(-c2ccc(Nc3ncc4cccc(-c5ncco5)c4n3)cc2)n1	ULK1 inh 71.9
CNC(=O)c1ccccc1Nc1cc(NC(=O)Cc2c(Cl)cccc2Cl)ncc1C(F)(F)F	none
COc1ccc(CCNC(=O)c2ccnc(NC3CCC(O)CC3)c2)cc1 (stereo unspecified)	none
Cc1cc2c(NC(=O)[C@@H]3CC[C@H](N)C3)cccc2nn1	none
CCCCNC(=O)c1ccc(Cl)cc1O	ULK1 inh 43.0! (no result: ASK1 inh)
Cc1cc(-c2cccc3cnc(Nc4ccc(-n5cnc(C)n5)cc4)nc23)ccn1	none
Cc1ncn(-c2ccc(N(c3ncc4cccc(-c5cnn(C(C)C)c5)c4n3)C(C)C)cc2)n1	ULK1 inh 91.5
Nc1ccc(-c2nc3c(Cl)c(N)ccc3[nH]2)cc1Cl	none (no result: ASK1 inh)
NC(=O)c1ccccc1Nc1cc(Oc2ccc(N3CCNCC3)cc2)ncc1C(F)(F)F	ULK1 inh 60.0
Cc1ncn(-c2ccc(Nc3ncc(Cl)c(Nc4ccccc4-c4ncn(C)n4)n3)cc2)n1	none
O=C(NCCN1CCOCC1)c1cccc(-n2ncc3cc(-c4ccccc4)ccc32)c1	none
Nc1cccc(-c2cccc(C(=O)NCCOc3ccccc3)n2)c1	none
CNC(=O)c1ccccc1Nc1cc(Nc2cccc(C)n2)ncc1C(F)(F)F	ULK1 inh 89.5
COc1ccc(CCNC(=O)Cc2cn(-c3ccc(Nc4ccc(N5CCOCC5)cc4)nn3)c3ccccc23)cc1	none
CN(C)c1cccc(Nc2cccc(C(=O)NCc3ccccc3)n2)c1	none
COc1cc2nc(N3CCC(N4CCOCC4)CC3)nc(Nc3ccc(N4CCOCC4)cc3)c2cc1OC	none
O=C(NC1CC1)c1cccc(Nc2cnccn2)c1	none
c1ccc(OCCNc2nc(Nc3ccncc3)nc3c2ncn3C2CCCCC2)cc1	none
OC1CCN(c2ccc(Nc3nccc(-c4cc(F)cc(N5CCOCC5)c4)n3)cc2)CC1	ULK1 inh 44.7
CN(C)C(=O)c1cc(-c2cn[nH]c2)ccc1NC(=O)[C@@H]1COc2ccccc2O1	none
CC(C)N1CCN(c2ncn(-c3ccc(Nc4ncc5ccc(-c6cnn(C)c6)c(Cl)c5n4)cc3)n2)CC1	ULK1 inh 91.0
CNC(=O)c1ccccc1Nc1cc(NC(=O)Cc2cccc(OC)c2)ncc1C(F)(F)F	ULK1 inh 55.1
N#Cc1cc(-c2ccnc(Nc3ccc(-n4cnc(N5CCOCC5)n4)cc3)n2)cc(N2CCCC(O)C2)c1 (stereo unspecified)	none
O=C(Cc1ccc2c(c1)OCO2)Nc1cc(Nc2ccccc2-c2ncn[nH]2)c(C(F)(F)F)cn1	none
Cc1ncn(-c2ccc(Nc3ncc4cccc(Nc5ccccc5)c4n3)cc2)n1	none
Cc1cc(=O)n2[nH]c(-c3ccccc3)c(C)c2n1	none (no result: ASK1 inh)
Cc1cc(Nc2nccc(-c3cc(C#N)cc(N4CCOCC4)c3)n2)ccc1N1CCOCC1	none
Cc1[nH]ncc1-c1ccc2cnc(Nc3ccc(-n4cnc(N5CCOCC5)n4)cc3)nc2c1	ULK1 inh 76.2
Cn1cc(-c2nc(Nc3ccc(-n4cnc(N5CCC(O)CC5)n4)cc3)ncc2F)cn1	ULK1 inh 58.3
COc1ccccc1N1CCN(S(=O)(=O)CCNC(=O)c2ccccc2C)CC1	none (no result: ASK1 inh)
COC(=O)[C@@H](N)Cc1ccc(O)c(O)c1	none (no result: ASK1 inh)
CNC(=O)c1ccc(Nc2cc(Nc3ccccc3C(=O)NC)c(C(F)(F)F)cn2)nc1	ULK1 inh 87.4
CC(=O)Nc1ccc(NC(=O)c2ccc3nc(N4CCCC4CO)sc3c2)cc1 (stereo unspecified)	none
c1csc(CCNc2nccc(Nc3ccncn3)n2)c1	none
Cc1ncn(-c2ccc(Nc3ncc4ccccc4n3)cc2)n1	ULK1 inh 43.5
O=C(Nc1ccc(N2CCOCC2)cc1)c1cccc(Nc2cnccn2)c1	none
Cc1nc(C)n(-c2ccc(Nc3nccc(-c4cc(F)cc(-c5cnoc5)c4)n3)cc2)n1	ULK1 inh 45.1
Cc1cc2c(NC3CCCN(C(=O)C(O)c4ccc(Cl)cc4)C3)cccc2nn1 (stereo unspecified)	ULK1 inh 52.0
c1cnc(Nc2nc(Nc3ccc4c(c3)OCO4)c3ncn(C4CCCCC4)c3n2)cn1	none
C[C@H](CO)NC(=O)c1cc(Nc2ccc3[nH]ncc3c2)ccn1	none
CC(C)N(CCNC(=O)c1cc(Cl)nc2ccccc12)C(C)C	none
Cn1cc(-c2nc(Nc3ccc(-n4cnc(N5CCC(O)CC5)n4)cc3)ncc2Cl)cn1	ULK1 inh 70.8
COc1cc(Nc2nc(C(=O)NCCN3CCOCC3)cs2)cc(OC)c1OC	none
NC(=O)c1ccccc1Nc1cc(NC(=O)Cc2ccc(CN3CCOCC3)cc2)ncc1Cl	none
Cn1cc(-c2ccc3cnc(Nc4ccc(-n5cnc(N6CCOCC6)n5)cc4)nc3c2Cl)cn1	ULK1 inh 47.4
Fc1cc(-c2ccnc(Nc3ccc(N4CCOCC4)cc3)n2)cc(N2CCOCC2)c1	none
NC(=O)c1ccccc1Nc1cc(NC(=O)Cc2ccc3ccccc3c2)ncc1C(F)(F)F	none
NC(=O)c1ccccc1Nc1cc(NC(=O)Cc2ccc(CN3CCOCC3)cc2)ncc1C(F)(F)F	ULK1 inh 62.9
COC1=C(N)C(=O)c2nc(-c3nc(C(=O)O)c(C)c(-c4ccc(OC)c(OC)c4O)c3N)ccc2C1=O	ULK1 inh 83.7 (no result: ASK1 inh)
Cc1c(-c2cnn(C)c2)ccc2cnc(Nc3ccc(-n4cnc(N5CCOCC5)n4)cc3)nc12	ULK1 inh 59.6
Cc1ncn(-c2ccc(Nc3ncc4cccc(-c5cnn(-c6ccccc6)c5)c4n3)cc2)n1	none
CC(C)n1cnc2c(Nc3ccccc3)nc(N3CCN(c4ccccn4)CC3)nc21	none
N#Cc1cc(-c2ccnc(Nc3ccc(CN4CCCCC4)cc3)n2)cc(N2CCOCC2)c1	ULK1 inh 70.9
CCOC(=O)C(N)Cc1ccc(O)c(O)c1 (stereo unspecified)	ULK1 inh 66.3 (no result: ASK1 inh)
FC(F)(F)c1ccc(Cn2cnc3c(NCc4cccc(C(F)(F)F)c4)nc(Nc4ccccc4)nc32)cc1	none
Cc1ccc(-c2cccc3cnc(Nc4ccc(C(=O)NC5CC5)cc4)nc23)cn1	ULK1 inh 61.5
Cc1ccc(-c2cccc3cnc(Nc4cccc(C(=O)NC5CC5)c4)nc23)cn1	ULK1 inh 59.0
Fc1cc(-c2nc(Nc3ccc(CN4CCCCC4)cc3)ncc2F)cc(N2CCOCC2)c1	ULK1 inh 43.6
c1ccc(Oc2ccc(Nc3nc(-c4ccccc4)nc4c3ncn4-c3ccccc3)cc2)cc1	none
CN1CCN(C(=O)c2ccc(-c3nc4ncnc(NCCO)c4[nH]3)cc2)CC1	none
CC(=O)Nc1ccc(Nc2nc(Nc3nc4ccccc4n3C)nc3c2ncn3CCN2CCCC2=O)cc1	none
O=C(O)c1ccccc1Nc1ccccn1	none (no result: ASK1 inh)
CCOC(=O)c1c(-c2cnn(C)c2)ccc2cnc(Nc3ccc(-n4cnc(N5CCOCC5)n4)cc3)nc12	ULK1 inh 59.9
c1cc(-n2cnc3c(Nc4ccc(N5CCOCC5)cc4)nc(Nc4ccc(N5CCOCC5)cc4)nc32)cs1	none
O=C(NCCOc1ccccc1)c1cccc(-c2cccs2)c1	none
Cc1ncn(-c2ccc(Nc3ncc4cccc(-c5nc6ccccc6s5)c4n3)cc2)n1	none
COc1cc(Nc2nc(NC3CCN(Cc4ccccc4)CC3)nc3nc[nH]c23)cc(OC)c1OC	none
Fc1ccc(N2CCn3c(SCCc4ccccc4)nnc32)cc1	none (no result: ASK1 inh)
c1ccc(Nc2nc(Nc3ccc(N4CCOCC4)cc3)nc3c2ncn3-c2ccsc2)cc1	none
Cc1ccc(-c2cccc3cnc(Nc4ccc(-n5cnc(-c6ccccn6)n5)cc4)nc23)cn1	none
